Source: PubChem BioAssay (several laboratories)
Only some compounds are listed: those with a hit (about 1.8% of all), similar ones and a draw of the others.
VHR inh abs = VHR1 phosphatase inhibitors, primary screen, biochemical, absorbance, uHTS. Dual specificity protein phosphatase 3 (Homo sapiens), P51452. recombinant VHR phosphatase, pNPP absorbance. inhibition, % at 13.3 µM. 290,000 compounds, 0.52% hits. AID 1654, 2009; in the data active = inhibition above about 50%
Sa RN4220 lethal = growth inhibition of S. aureus RN4220, primary screen, OD600; 16 h; inhibition, % (concentration not given with the values); 330,000 compounds, 0.33% hits; AID 1259311, 2017; in the data active = inhibition above about 85%;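 note: plate controls were untreated cells for no effect and reference antibiotic for full effect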
PfHsp40 rescue = rescue of yeast from PfHsp40 toxicity, primary screen, S. cerevisiae, ATP luminescence; S. cerevisiae expressing PfHsp40, growth rescue; 340,000 compounds, 0.68% hits; growth rescue, % at 12.5 µM; AID 504582, 2011; in the data active = growth rescue above about 28%, passing the limit was not always enough;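 note: yeast W303a lacking pdr1 and pdr3 grown in galactose medium; growth measured after three days at 30 °C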
Sa ugtP lethal = growth inhibition of ugtP-null S. aureus, primary screen, RN4220 ugtP deletion, OD600 | 330,000 compounds, 0.54% hits | 16 h | growth inhibition, % (test concentration not listed) | AID 1259309, 2017; in the data active = growth inhibition above about 68%;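 note: plate controls were untreated wells for no effect and antibiotic for full effect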
PrPC surface inh = inhibitors of human cell surface prion protein PrPC, primary screen, cell-based, TR-FRET | TR-FRET read-out | inhibition, % at 13.8 µM | 370,000 compounds, 0.43% hits; in the data active = inhibition above about 24%; note: 0% = median of the test wells and 100% = reference compound wells
PrPC TRFRET cf = confirmation of inhibitors of cell surface human prion protein, confirmation, cell-based, TR-FRET | 1,500 compounds, 65% hits | AID 743200, 2013 | shares compounds with PrPC surface inh | cell surface PrPC level | inhibition, % at 13.8 µM; in the data active = inhibition above about 25%
LD9 cytotox = cytotoxicity in LD9 cells, cytotoxicity control for cell surface PrPc inhibitor project, cell-based, luminescence, high throughput; inhibition, % at 13.8 µM; luminescence viability; 1,500 compounds, 29% hits; shares compounds with PrPC surface inh; in the data active = inhibition above about 9.5%
Starred values were filed as active, the others as inactive; nt = no result shown.

SMILES | VHR inh abs | Sa RN4220 lethal | PfHsp40 rescue | Sa ugtP lethal | PrPC surface inh | PrPC TRFRET cf | LD9 cytotox
NC(=O)c1cccc2c1-c1ccccc1C2=NNC(N)=S | nt | 0 | nt | -3 | nt | nt | nt
Cc1cccc(OCCCC(=O)Nc2nc3ccccc3[nH]2)c1 | 22 | -5 | 1 | 4 | 29* | 25* | -8
COc1ccc(CN2C(CC(C)=O)c3cc(C(F)(F)F)ccc3S2(=O)=O)cc1 (stereo not given) | nt | 3 | nt | -5 | nt | nt | nt
CC(=O)c1sc(NC(=O)c2c(F)cccc2F)nc1-c1ccccc1 | 7 | 7 | 7 | 9 | 25* | 21 | -8
CCOC(=O)c1sc(NC(=S)NC(=O)CC(C)C)cc1C | 11 | -14 | 1 | -9 | 37* | 40* | 1
O=C(NNc1ccccc1)OCc1ccccc1 | nt | nt | nt | nt | 25* | 18 | -7
CCOc1ccc(C(=O)N/N=C/c2cccc3cccnc23)cc1 | 7 | nt | 0 | nt | 25* | 24 | 4
COc1cccc(CNC(=O)Cn2ccc3cc(S(=O)(=O)N4CCCC4)ccc32)c1 | 18 | -5 | -1 | -5 | -3 | nt | nt
CCN(CC)c1ncnc2ccc(Br)cc12 | 48 | -1 | 0 | 14 | 39* | 41* | -4
O=C(Cc1cccs1)Nc1cccc(C(=O)Nc2ccco2)c1 | 13 | 5 | 0 | 3 | 27* | 10 | -7
Cc1cc(C)n(-c2ccc(Cl)c(C(=O)O)c2)n1 | 22 | 2 | 0 | -7 | 1 | nt | nt
COc1cccc2sc3cc(NCc4ccc5c(c4)OCO5)ccc3c(=O)c12 | nt | 31 | 3 | -24 | 94* | 139* | -3
COC(=O)c1sc(S(=O)(=O)Nc2c(C)nn(C)c2C)c(C(=O)OC)c1C | nt | 1 | -1 | 5 | 3 | nt | nt
Cc1ccc(-c2c(C(=O)NN=Cc3ccsc3)nnn2-c2nonc2N)cc1 | nt | 4 | nt | 3 | nt | nt | nt
COc1ccc(C2SCC(=O)Nc3c2c(=O)[nH]n3C2CCCCCC2)cc1 (stereo not given) | 2 | 0 | 1 | -4 | 2 | nt | nt
COC(=O)c1sc(NC(=S)NNC(=O)c2c(Br)c(C)nn2C)c(C(=O)OC)c1C | 40 | 9 | 0 | 15 | 132* | 146* | -3
CCOc1ccccc1C=Nn1c(COc2ccccc2)n[nH]c1=S | nt | 6 | nt | -1 | nt | nt | nt
O=c1cc(CNc2cc(C(F)(F)F)cc(C(F)(F)F)c2)nc2sccn12 | 10 | -2 | 2 | -9 | 29* | 20 | -7
O=C(CSc1ccccc1F)OCC(=O)N1CCN(C(=O)c2ccco2)CC1 | nt | 2 | 0 | 4 | -3 | nt | nt
Cc1cc(C(=O)Nc2ccc(Br)cn2)sc1C | nt | 9 | 4 | 0 | 24 | nt | nt
CC(C)=CCCC1=CCC(/C=N/NC(N)=O)C(C)C1 (stereo not given) | -6 | nt | -1 | nt | 0 | nt | nt
CC[C@H](C)[C@@H]1NC(=O)CNC(=O)c2csc(n2)[C@H](C(C)(C)O)OC(=O)C(C)(C)[C@H](CCCC(C)(Cl)Cl)OC(=O)c2csc1n2 | nt | nt | nt | nt | 34* | 26* | 9
O=c1[nH]c(-c2ccccn2)nc2ccccc12 | 4 | 17 | -1 | 17 | 0 | nt | nt
CC(CC(=O)Nc1ccc([N+](=O)[O-])cc1)=NNC(=O)C1C2CCCCC21 (stereo not given) | nt | 3 | nt | 7 | nt | nt | nt
COc1cc(NC2CCCCC2O)c2nc(-c3ccc(Cl)cc3)ccc2c1 (stereo not given) | 32 | -19 | 1 | 25 | 39* | 6 | -2
SMILES | VHR inh abs | Sa RN4220 lethal | PfHsp40 rescue | Sa ugtP lethal | PrPC surface inh | PrPC TRFRET cf | LD9 cytotox
N#Cc1c(-c2ccccc2)nc(SCC(=O)Nc2ccccc2)[nH]c1=O | -22 | 0 | 0 | 0 | 28* | 39* | -5
Nc1ccc(CC(N)c2csc(Nc3ncccn3)n2)cc1 (stereo not given) | nt | nt | nt | nt | 21 | nt | nt
CCC1CN2CCc3cc(OC)c(OC)cc3C2CC1CC1NCCc2c1[nH]c1ccc(O)cc21 (stereo not given) | nt | nt | -1 | nt | 87* | 100* | 43*
Nc1nc(Cn2nnc(-c3ccccc3Cl)n2)nc(N2CCOCC2)n1 | 17 | 1 | 0 | 0 | 0 | nt | nt
NC(=S)N/N=C1\CC(n2nnn(-c3cccc(Cl)c3)c2=S)C2COC1O2 (stereo not given) | 18 | nt | 1 | nt | 28* | 42* | -4
O=[N+]([O-])c1cc(S(=O)(=O)Nc2ccccc2)ccc1NCc1ccccc1 | 26 | -2 | 2 | -17 | -4 | nt | nt
Brc1ccc2nc(-c3ccc(CN4CCC5(CC4)CNc4ccccc45)cc3)c(-c3ccccc3)nc2c1 | nt | nt | nt | nt | 26* | 53* | 0
CC(=O)NC(CSc1cc(C)nc2ccc(Br)cc12)C(=O)O (stereo not given) | 2 | 1 | -1 | 11 | 32* | 57* | -4
CCOC(=O)CSc1nc(C(C)C)nc2ccccc12 | -7 | 5 | -1 | 14 | 110* | 123* | -1
COc1ccc(C2CC=C(C(=O)O)C(c3ccccc3F)N2S(=O)(=O)c2ccccc2C)cc1 (stereo not given) | nt | 17 | nt | -12 | nt | nt | nt
COc1cc(C=NNC(=O)c2cc3ccccc3[nH]2)ccc1O | nt | -1 | nt | -8 | nt | nt | nt
Nc1ncnc2c1nc(Sc1ccc(Cl)cc1)n2C1OC2COP(=O)(O)OC2C1O (stereo not given) | nt | 10 | nt | 6 | nt | nt | nt
COc1cc(C=NNC(=O)c2cn(-c3cccc(C)n3)cn2)ccc1O | nt | -3 | nt | -14 | nt | nt | nt
CCOc1ccc(Br)cc1C=NO | nt | 6 | nt | 15 | nt | nt | nt
CC1CCOC(=O)C=CC=CC(=O)OC2CC3OC4C5OC5(C)C(O)CC4(COC(=O)C1O)C2(C)C31CO1 (stereo not given) | nt | nt | nt | nt | 84* | 101* | 46*
CNC(=O)c1c(NC(=O)c2ccc(S(=O)(=O)N3CCCCC3)cc2)sc2c1CCN(C(C)C)C2 | 18 | 3 | -1 | 1 | -55 | nt | nt
COc1ccc(OC)c(CNC(=O)C2CCCN(S(=O)(=O)N3CCC(C)CC3)C2)c1 (stereo not given) | 4 | -1 | 0 | 1 | 1 | nt | nt
COc1cc(C2Nc3ccccc3C(=O)N2c2ccccc2)c(Br)cc1OCC(=O)O (stereo not given) | -20 | 5 | -1 | 11 | 26* | 18 | -3
C=C1c2cccc(O)c2C(=O)C2C(=O)[C@]3(O)C(=O)C(C(N)=O)C(=O)[C@@H](N(C)C)[C@@H]3[C@@H](O)[C@H]12 (stereo not given in full) | nt | nt | 60* | nt | 40* | -2 | 0
COc1ccc(C(=O)NCC(=O)NN=C(C)Cc2ccccc2)cc1 | nt | -5 | nt | -5 | nt | nt | nt
Cc1cc(C(N)=O)c2ccccc2n1 | 2 | 5 | -1 | 10 | -5 | nt | nt
O=c1[nH]c(=O)n(C2CC(O)C(CO)O2)cc1C(F)(F)F (stereo not given) | nt | 4 | nt | 25 | nt | nt | nt
